Experimental data published in PubChem BioAssay AID1851 (National Center for Advancing Translational Sciences (NCATS), 2009).
Screen size: about 16,000 compounds; about 5,100 (32%) were called active. Another 25% or so got no clear call; they are omitted. Calls come from the whole dose curve; as a rule, active = well fitted curve in the direction sought with a large enough effect; inconclusive = small, poorly fitted or top-dose-only effect, or effect the other way; inactive = no such curve, though single readings can be large or run the other way. This is one part of the list.

molecular target: Cytochrome P450 3A4 (Homo sapiens) (UniProt P08684); assay: Cytochrome panel assay with activity outcomes; conditions: recombinant CYP, pro-luciferin dealkylation, luminescence, p450-cyp3a4; series mostly up to 57.1 µM
Sequence (P08684 whole entry, looked up): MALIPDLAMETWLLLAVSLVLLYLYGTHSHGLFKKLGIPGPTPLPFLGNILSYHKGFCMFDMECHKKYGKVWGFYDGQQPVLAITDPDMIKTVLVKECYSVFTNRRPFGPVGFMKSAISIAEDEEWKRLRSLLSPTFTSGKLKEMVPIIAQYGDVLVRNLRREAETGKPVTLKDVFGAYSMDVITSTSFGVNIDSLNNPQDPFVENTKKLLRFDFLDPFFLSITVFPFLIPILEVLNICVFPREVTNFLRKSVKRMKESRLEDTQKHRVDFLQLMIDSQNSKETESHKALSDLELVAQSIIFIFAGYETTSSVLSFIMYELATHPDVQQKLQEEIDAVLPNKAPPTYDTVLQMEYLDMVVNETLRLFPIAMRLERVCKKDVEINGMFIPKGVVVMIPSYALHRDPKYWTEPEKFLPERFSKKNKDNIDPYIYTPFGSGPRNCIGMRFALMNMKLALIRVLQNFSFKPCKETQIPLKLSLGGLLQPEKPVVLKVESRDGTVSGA
% is set by controls: 0 for no effect and ±100 for the full control effect.

AC50, active:
Cc1ccc(-c2[nH]n3c(=O)c4c(nc3c2C)CCCC4)cc1 8.91 µM
COc1cc(C)nc(N2CCCC(C(=O)Nc3cc(Cl)ccc3OC)C2)n1 (stereo not drawn) 7.08 µM
CCC/C=C(\CCC)C(NS(=O)(=O)c1cccs1)c1ccc(C(=O)OC)cc1 (stereo not drawn) 3.16 µM
O=c1c2ccccc2nnn1CSc1nnc(COc2ccc(Cl)cc2)n1Cc1ccco1 12.6 µM
COc1cc(OC)c(NC(=S)Nc2cccc(C(C)=O)c2)cc1Cl 5.01 µM
Cc1cc(C)c(NC(=O)CS(=O)CC(=O)NCCCc2ccccc2)c(C)c1 (stereo not drawn) 3.55 µM
Cc1[nH]c(=O)c(C(=O)/C=C/c2ccccc2F)c2c1CCCC2 11.2 µM
COc1cccc(/C=N/Nc2nc(N3CCCC3)nc(N3CCCC3)n2)c1O 10 µM
Cn1c(-c2sc(=S)n(-c3ccccc3)c2N)nc2ccccc21 4.47 µM
CC(C)NC(=O)N1CC[C@@]2(CCCN(C(=O)c3cc(C(F)(F)F)cc(C(F)(F)F)c3)C2)C1 15.8 µM
N#C[C@H](Cc1ccc(O)cc1)c1ccc(O)cc1 12.6 µM
N#Cc1cccc(-c2cncnc2-n2ccnc2)c1 2.51 µM
Cc1[nH]n(-c2ccccc2)c(=O)c1CCOC(=O)c1ccc(C(F)(F)F)cc1 14.1 µM
CN(C)c1ccc(-c2cncnc2-n2ccnc2)cc1 2.51 µM
CCOc1ccc(NC(=O)N(C2CCCCC2)C(C)c2ccncc2)cc1 (stereo not drawn) 15.8 µM
Cc1c(Cl)c([N+](=O)[O-])nn1Cc1ccc(C(=O)N/N=C\c2cc(Cl)ccc2O)o1 2.24 µM
COc1ccc(-c2cc3ccccc3n2CC(O)CNCCO)cc1 (stereo not drawn) 15.8 µM
O=C(CSc1nc2ccccc2s1)N1c2ccccc2Sc2ccc(C(F)(F)F)cc21 6.31 µM
COc1ccc(Oc2ncc3nc(C)c(=O)n(-c4ccc(OC)cc4)c3n2)cc1 3.98 µM
Nc1nc(CSc2nnnn2-c2ccc(Cl)cc2)nc(N2CCOCC2)n1 3.98 µM
CCN=C1NN=C(c2ccc(C)cc2)CS1 15.8 µM
Cc1cc(C)c(NC(=O)C(C)Sc2nnc(-c3ccco3)n2-c2ccccc2)c(C)c1 (stereo not drawn) 3.55 µM
O=C(NC1CCCCC1)C(c1cccs1)N(C(=O)C(F)(F)F)c1ccccc1 (stereo not drawn) 7.08 µM
COc1cc(CNCCN2CCOCC2)ccc1OCc1ccccc1Cl 15.8 µM
O=C(N/N=C\c1ccc(-c2ccccc2[N+](=O)[O-])o1)C1COc2cc3ccccc3cc2O1 (stereo not drawn) 17.8 µM
COC(=O)c1cc(OC)c(OC)cc1NC(=O)CSc1ccc(C)cc1 1.58 µM
O=C(COc1ccc2ccccc2c1)N1CCN(C(=O)c2cccnc2)CC1 8.91 µM
c1ccc(-c2nc(CSc3n[nH]c(-c4cccs4)n3)cs2)cc1 6.31 µM
COc1cccc(NC(=O)C2c3cc(OC)c(OC)cc3C(=O)N(C)C2c2cccnc2)c1 (stereo not drawn) 12.6 µM
COc1ccc2[nH]cc(CCNc3ccnc(-c4ccc5c(c4)OCO5)n3)c2c1 2.51 µM
COc1ccc2[nH]cc(CCNc3ccnc(-c4c(C)noc4C)n3)c2c1 2.51 µM
O=C(NCc1ccccc1)c1sc(=S)n2c1[nH]c(=O)c1ccccc12 3.98 µM
CN(C)c1ccc(-c2cc(Nc3ccc(F)cc3)ncn2)cc1 10 µM
COc1ccc(C(=O)C(OC(=O)CNC(=O)c2ccco2)c2ccccc2)cc1 (stereo not drawn) 14.1 µM
CC1=C(C(=O)OCc2ccccc2)C(c2cccnc2)c2c(n(C)c(=O)n(C)c2=O)N1 (stereo not drawn) 11.2 µM
COC(=O)[C@@]1(Cc2ccccc2)[C@H]2c3cc(C(=O)N4CCCC4)n(Cc4nc5ccccc5[nH]4)c3C[C@H]2CN1C(=O)c1ccccc1 1.26 µM
COc1cccc(-c2nc(CS(=O)(=O)CC(=O)NCCCOC(C)C)c(C)o2)c1 7.94 µM
CCOC(=O)CSc1nnc(CNC(=O)c2ccc(OC)cc2)n1C1CCCCC1 2 µM
COc1ccc(NC(=O)N(C2CCCCC2)C(C)c2cccnc2)c(OC)c1 (stereo not drawn) 10 µM
CCC/C=C(\CCC)C(NP(=O)(c1ccccc1)c1ccccc1)c1ccc(C(F)(F)F)cc1 (stereo not drawn) 3.16 µM

AC50, inactive:
c1csc(CNCCCN2CCOCC2)c1
CSc1nc(C2CC2)cc(-c2cccs2)c1C#N
CC1(C)CCCN(C(=O)c2coc(=O)c(Br)c2)C1
COc1cc2c(cc1OC)-c1cc(NCc3ccccn3)nc(=O)n1CC2
COC(=O)Nc1nc2ccc(SC(C)C)cc2[nH]1
CCCCc1ccc2nc(NC(=O)OC)[nH]c2c1
CCNc1ncc2nc(-c3ccc(Cl)cc3)c(=O)n(C3CC3)c2n1
COc1ccc2c(c1)c(CC(=O)O)c(C)n2C(=O)c1ccc(Cl)cc1
N[C@H](CCCP(=O)(O)O)C(=O)O
Cn1c(-c2sccc2OCc2ccccc2)n[nH]c1=S
C[N+](C)(C)CCCCCCCCCC[N+](C)(C)C
CC(C)=CCc1c(C)nc2ccccc2c1C(=O)O
N#C/C(=C\c1ccc(O)c(O)c1)C(N)=O
Cc1cc(NC(=O)C2=C(O)c3ccccc3S(=O)(=O)N2C)no1
O=C(O)Cc1sc(-c2ccc(Cl)cc2)nc1-c1ccccc1
N#CCCn1c(=O)c(-c2ccc(F)cc2)nc2cnc(Oc3cccc(Cl)c3)nc21
CC(C)NC[C@@H](O)COc1cccc2ccccc12
COc1ccccc1NC(=O)c1nc[nH]c1C(=O)Nc1ccccc1OC
Cn1c(=O)n(CCC(=O)O)c2ccccc21
CC(C)(C)NC[C@H](O)COc1cccc2c1CCC(=O)N2
Cc1c(NC(=S)N/N=C/c2ccc(O)cc2)c(=O)n(-c2ccccc2)n1C
COc1ccc(-c2nc3cnc(Nc4ccccc4)nc3n(Cc3cccs3)c2=O)cc1
O=C(O)/C=C/c1cn(-c2ncc(C(F)(F)F)cc2Cl)c2ccccc12
COc1ccc2nccc(C(=O)O)c2c1
Nc1ccc(C(=O)NCC(=O)O)cc1
CC[N+](CC)(CC)CC[C@](O)(c1ccccc1)C1CCCCC1
Cn1c(C(=O)O)c(CC(=O)NCc2cccnc2)c2ccccc21
FC(F)(F)c1ccccc1-c1cc(NCc2cccs2)ncn1

activity, negative = inhibition, inactive:
O=C(O)CCCSc1ccccc1 5.11% [at 11.4 µM]
O=C(Nc1cccc(C(F)(F)F)c1)c1ccc(Cn2cc(Br)cn2)o1 -0.795% [at 2.29 µM]
COc1cccc(C(=O)Nc2ccc(NC(=O)c3ccco3)cn2)c1 -4.16% [at 2.29 µM]
O=C1CCC(c2ccccc2)=NN1c1nc2ccccc2s1 -23.1% [at 11.4 µM]
CCN1C(=O)[C@H]2[C@H]3[C@H](O)[C@H](O)C/C(=N/O[C@@H]4O[C@@H](COC(C)=O)[C@@H](OC(C)=O)[C@@H](OC(C)=O)[C@H]4OC(C)=O)[C@@H]3CC[C@@H]2C1=O -19.3% [at 11.4 µM]
CN(C)CCOC(=O)c1ccc(N)cc1 -4.56% [at 11.4 µM]
O=C(N/N=C/c1ccc2cccc(OCc3ccccc3)c2n1)c1ccc(Br)cc1 -19% [at 2.29 µM]
CC(C)NCCCOc1ccc(Cl)cc1Br 6.16% [at 2.29 µM]
CCOc1cccc(NC(=O)CSc2nc(C)c3c(c2C#N)CCCC3)c1 -6.34% [at 11.4 µM]
c1ccc2c(CC3=NCCN3)cccc2c1 -2.7% [at 25.6 µM]
Clc1ccc(Cl)c(SCCCN2CCNCC2)c1 -17% [at 11.4 µM]
CC(C)CO/N=C1/C[C@@H](O)[C@@H](O)[C@@H]2[C@@H]3C(=O)N([C@@H](C)c4ccccc4)C(=O)[C@H]3CC[C@@H]12 -29.6% [at 11.4 µM]
c1ccc(NCCSc2nc3ccccc3s2)cc1 -25.9% [at 11.4 µM]
CCCn1nnnc1-c1cc(Cl)cc(Cl)c1 29.9% [at 2.29 µM]
CCCCNC(=S)NNC(=O)c1sccc1C 1.58% [at 2.29 µM]
O=C(Cn1ccc(=O)[nH]c1=O)Nc1ccc(C(=O)O)c(O)c1 -4.95% [at 11.4 µM]
CCOC(=O)N/N=C\c1ccc([N+](=O)[O-])o1 -11.7% [at 2.29 µM]
O=C(CN1C(=O)c2ccccc2C1=O)NC1(C(=O)O)CCCC1 -10.2% [at 11.4 µM]
Nc1nc(N)c2nn(-c3ccc(C(=O)O)cc3)nc2n1 -6.41% [at 11.4 µM]
CC1=NN(c2ccc(S(=O)(=O)O)cc2)C(=O)/C1=C\c1ccc(Cl)cc1 2.74% [at 11.4 µM]
